Hits are enriched below; roughly 2% of the tested compounds scored in any of these assays.
PKA-R2B act: activators of PKA-R2B holoenzyme, primary screen, biochemical, fluorescence polarization, Cy5-IP20, human; PKA-R2B holoenzyme dissociation; R2B truncated from residue 108, S112A mutant; 0% DMSO only, 100% 113 µM cGMP; activation, % at 11.4 µM; 0.079% of 340,000 active; AID 504700, 2011;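 active means activation above a cutoff set at the mean over all compounds plus 3 SD, cut at about 18% in these data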;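 further: higher means more holoenzyme dissociation and a rise in polarization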
Target sequence (P31323 whole entry, looked up, other chains not shown, the tested form may be a part): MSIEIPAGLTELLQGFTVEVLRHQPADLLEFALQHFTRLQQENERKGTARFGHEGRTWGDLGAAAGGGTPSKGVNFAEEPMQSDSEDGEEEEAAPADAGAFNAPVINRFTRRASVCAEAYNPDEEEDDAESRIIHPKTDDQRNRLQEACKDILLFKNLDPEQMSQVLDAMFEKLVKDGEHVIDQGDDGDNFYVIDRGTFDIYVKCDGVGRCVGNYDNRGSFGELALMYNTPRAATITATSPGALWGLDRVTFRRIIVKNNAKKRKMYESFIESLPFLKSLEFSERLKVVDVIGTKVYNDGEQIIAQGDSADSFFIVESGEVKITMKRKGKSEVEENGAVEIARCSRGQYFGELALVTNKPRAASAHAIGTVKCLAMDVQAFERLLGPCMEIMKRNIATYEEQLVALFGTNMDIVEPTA
MsrA act: bovine MsrA enzyme activators, primary screen, biochemical, absorbance, HTS; Methionine sulfoxide reductase A (Bos taurus); purified bovine MsrA, absorbance read-out; activation, % at 10.6 µM; 0.3% of 360,000 active; AID 602163, 2012; in the data active means activation above about 7.5%;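 further: 0% = vehicle and 100% = reference activator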
PKA-R1A activ: activators of PKA-R1A holoenzyme, primary screen, biochemical, fluorescence polarization, Cy5-IP20, bovine R1A, mouse PKAc; cAMP-dependent protein kinase type I-alpha regulatory subunit (Bos taurus) + …; PKA-R1A dissociation; scaled: DMSO 0%, 113 µM cGMP 100%; activation, % at 11.4 µM; 0.083% of 340,000 active; AID 504707, 2011;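 active means percent activation above the mean of all tested compounds plus 3 SD, cut at about 19% in these data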;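 further: higher means more PKAc released from R1A so a rise in polarization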
MsrA inhibitor: bovine MsrA enzyme inhibitors, primary screen, biochemical, absorbance, HTS; AID 651718, 2012; 0.75% of 360,000 active; Methionine sulfoxide reductase A (Bos taurus); purified bovine MsrA, absorbance read-out; inhibition, % at 15.5 µM;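 further: 0% = vehicle wells with enzyme and 100% = reference inhibitor wells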
SUMO Mot1 rescue: yeast Mot1-301 growth rescue at high temperature, primary screen, SUMOylation pathway inhibitor project, S. cerevisiae, ATP luminescence, 38.5C. S. cerevisiae Mot1-301 growth rescue; percent above DMSO median, 100 means doubled. growth rescue, % at 18.8 µM. 1% of 320,000 active. AID 2716, 2010;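 active means every valid replicate shows activation above 250% relative to neutral control wells; inactive means the rest, any valid replicate at or below 250%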;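 further: OY570 slx delta 5 strain wells were the positive control but not used for scaling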
MsrA conf: bovine MsrA inhibitors, retest, confirmation, biochemical, absorbance, HTS; shares compounds with MsrA inhibitor; purified bovine MsrA, absorbance read-out; inhibition, % at 15.5 µM; 41% of 2,300 active; AID 651822, 2012;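 further: coupled to thioredoxin reductase with NADPH and selenocystamine and DMSO as substrate; 0% = vehicle only and 100% = full effect of reference inhibitor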
An asterisk follows results filed as active; . = not tested or not shown. Unless noted, no stated cut-off is given here; in the data, active means inhibition above about 4.5%; inactive means the rest.

SMILES	PKA-R2B act	MsrA act	PKA-R1A activ	MsrA inhibitor	SUMO Mot1 rescue	MsrA conf
COc1ccccc1OCCCCN1CCCCC1	-10.7	-4.7	-8.5	-0.5	-5.5	.
CC(=O)Nc1ccc(S(=O)(=O)NCC2CCC(C(=O)N3CCCCC3)CC2)cc1 (stereo not given)	0.7	-4.8	-12.7	0.0	-17.1	.
O=C(COC(=O)c1ccc(F)cc1F)Nc1cccnc1Cl	-3.7	1.3	-11.0	0.7	7.2	.
CC(C)(C)c1ccc(CC(=O)N2CCC2(C)C(=O)NS(=O)(=O)c2ccc(F)cc2F)cc1 (stereo not given)	.	-1.4	.	-1.4	.	.
COc1cccc(CC(=O)OCC(=O)c2cc(OC)ccc2OC)c1	-3.4	-3.9	-1.1	1.2	1.4	.
CCCCS(=O)(=O)N1C2=NC(C(=O)OCC)=C(C(=O)OCC)C3N(Cc4ccc(C#N)cc4)c4ccccc4[C@]23C[C@H]1C(=O)OC (stereo not given in full)	.	.	.	0.9	.	.
COC(=O)[C@]12C[C@H](CC(=O)N3CCOCC3)C(=O)N(Cc3ccccc3)C1=C[C@H](C(C)C)O[C@@H]2C1CC1	.	.	.	0.2	.	.
C[C@H](CO)N1C[C@H](C)[C@H](CN(C)Cc2cccc(F)c2)Oc2ncc(C3=CCCC3)cc2C1=O	.	.	.	0.3	.	.
COCC1CN(CCc2ccc(F)cc2)S(=O)(=O)c2c(OCCN3C(=O)[C@@H]4[C@H](C3=O)[C@@H]3C=C[C@H]4C3)cccc2O1 (stereo not given in full)	.	.	.	0.5	.	.
Cc1[nH]c2ccccc2c1/C=N/NC(=O)c1ccc(N)cc1	-3.6	-4.5	-1.4	5.5*	-5.3	4.7*
CCC(=O)c1ccc(/C=C/c2nc3ccccc3n2C)o1	-3.1	-5.8	-13.8	5.2*	-12.7	2.0
C[C@H](O)[C@@H]1C(=O)N2CCc3c([nH]c4ccccc34)[C@@H]2C[C@@H]1N(C)C(=O)Nc1ccc(Br)cc1	.	.	.	1.2	.	.
COCCCNC(=O)CSc1nc2c(sc(=S)n2-c2cc(Cl)ccc2OC)c(=O)[nH]1	-10.5	-14.2	-5.4	5.8*	9.4	4.3
COC(=O)Cc1nnn2c1CC(OC)c1cc(Br)ccc1-2 (stereo not given)	.	.	.	-0.2	.	.
CCOC(=O)c1cc(C(C)(C)C)nc(SC)c1C#N	1.5	-3.6	2.1	6.2*	-0.5	2.9
COc1cc(OC)cc(-c2c(C#Cc3ccsc3)c3cc(-c4cccc5[nH]cc(C=O)c45)ccc3n2C)c1	-8.2	-11.4	3.9	4.9*	-13.4	3.0
COc1ccc(CNC(=O)COc2cc3c(c4oc(=O)cc(C)c24)CCC(C)(C)O3)c(OC)c1	.	-0.8	.	0.6	.	.
C/C(=N\NC(N)=S)c1ccc(Cl)s1	2.7	-3.6	7.4	5.7*	-22.9	4.8*
CCCCc1c(-c2ccccc2OC)ncn1Cc1ccc(Cl)cc1Cl	.	.	.	0.4	.	.
O=C(Nc1nc(-c2nc3ccccc3s2)cs1)c1ccc(S(=O)(=O)N2CCOCC2)cc1	-9.8	-8.0	-11.5	5.0*	138.9	0.9
O=C(/C=C/c1cccc(Cl)c1)NCCc1ccccc1	-7.4	-3.7	-4.8	-0.8	3.5	.
Cc1ccc2nc(NC(=O)c3cccs3)sc2c1	-0.8	-4.4	-1.4	1.0	-16.6	.
CC1Cc2ccccc2N1C(=O)c1cnc2sccn2c1=O (stereo not given)	-6.7	-8.7	1.8	5.4*	6.9	3.6
COc1cc(/C=N/Nc2ncnc3sc4c(c23)CCC4)ccc1O	9.9	-9.3	-5.0	5.5*	.	4.1
Cc1nc2c(C)cccn2c(=O)c1NC(=O)COc1ccccc1	1.4	-2.1	6.2	2.6	16.9	.
SMILES	PKA-R2B act	MsrA act	PKA-R1A activ	MsrA inhibitor	SUMO Mot1 rescue	MsrA conf
CCCS(=O)(=O)c1c(S(=O)(=O)CCC)c2c(N)cccn2c1C(=O)OC	-9.5	-13.5	5.9	5.2*	3.4	1.4
Cc1ccsc1/C=N/NC(=O)C(=O)NCC(C)C	-11.1	-3.5	-4.3	5.6*	23.2	3.4
CSc1ccc(/C=N/NC(=O)c2cccc(O)c2)cc1	12.0	-3.0	-2.1	4.8*	-6.2	5.6*
C[C@@H](CO)NC(=O)c1[nH]cnc1C(=O)Nc1ccccc1	.	.	.	0.4	.	.
COc1ccc(C(=O)N2CC3(C)C4CCC3(C)C2(C#N)C4)cc1OC (stereo not given)	-5.7	-0.9	-8.2	1.9	2.2	.
COC(=O)[C@]12C[C@H](CC(=O)N3CCC(c4ccccc4)CC3)C(=O)N(Cc3ccc4c(c3)OCO4)C1=C[C@H](C(C)(C)C)O[C@@H]2C	.	.	.	0.5	.	.
Fc1cccc(/C=N/Nc2nc3ccccc3[nH]2)c1	.	.	.	4.7*	8.8	4.0
CC(=O)c1c(C)[nH]c(C2=NNC(=NCc3ccccc3)SC2)c1C	-7.8	-10.8	-9.4	5.0*	12.2	2.5
O=C(C1CC1)N(CCc1ccccc1)Cc1nc2ccccc2c(=O)[nH]1	-7.2	-2.9	-7.8	-0.9	0.5	.
COc1ccc(C(C(=O)Nc2ccc3c(c2)OCCO3)n2c(=O)c(-c3ccco3)nc3ccccc32)cc1 (stereo not given)	.	.	.	2.2	.	.
Cc1[nH]c2ccccc2c1/C=N/NC(=O)c1cc(-c2ccccc2)n[nH]1	.	-6.6	.	1.8	-2.5	.
C=CCN1[C@@H](C)[C@H](c2ccccc2)Oc2cccc(N3CCCC(C)C3)c2S1(=O)=O (stereo not given in full)	.	.	.	0.6	.	.
Nc1ccc(-c2nc3ccccc3s2)cn1	3.2	-3.1	-1.1	5.3*	-28.7	2.4
CC(=O)N1CCN(c2ccc(N3CCN(C(C)=O)[C@H](C)C3)c(C)c2)[C@H](C)C1	.	.	.	1.0	.	.
COCCCNC(=O)C[C@H]1C[C@@]2(C(=O)OC)C(=C[C@H](COCc3ccccc3)O[C@@H]2C)N(CCC2=CCCCC2)C1=O	.	.	.	0.3	.	.
CNC(=S)N1N=C(c2ccc(Br)cc2)CC1c1ccc(OC)cc1 (stereo not given)	10.8	-4.6	-7.2	5.7*	12.1	2.9
Cc1c(NC(=S)N/N=C/C=C/c2ccccc2)c(=O)n(-c2ccccc2)n1C	-5.8	-5.7	7.4	6.4*	-3.2	6.8*
CCc1nc(N)c(C#N)c(-c2cccnc2)c1C	-4.8	-1.4	2.4	4.7*	5.5	1.1
COc1ccc(Oc2cc(NN3CCCCC3)c([N+](=O)[O-])cc2[N+](=O)[O-])cc1OC	0.4	-2.3	-4.9	4.9*	312.6	3.0
CC(C)NC(=O)NC(=O)COC(=O)c1cc(S(=O)(=O)N2CCCCC2)ccc1N1CCOCC1	3.8	-2.3	-0.1	-0.1	39.3	.
OCCCN=c1cc(-c2ccccc2)oc2ccc(Cl)cc12	-3.3	-4.2	-5.3	4.8*	16.6	4.4

Screening data deposited in PubChem BioAssay by several laboratories.
